# HGIII-sPLA2 inh = human group III sPLA2 inhibitors, primary screen, biochemical, QFRET, BODIPY PC-A2 liposome substrate; Group 3 secretory phospholipase A2 (Homo sapiens), Q9NZ20; QFRET BODIPY PC-A2 liposome hydrolysis, fluorescence; inhibition, % at 12.2 µM; hit rate 0.56% among 370,000; AID 743126, 2013;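 active means inhibition above mean plus 3 SD of compounds lying within the high and low control bounds, cut at about 19% in these data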;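 further: 0% = median of test compound wells and 100% = no enzyme DMSO wells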
# CendR NRP1 mod = modulators of CendR peptide binding to NRP-1, primary screen, biochemical, fluorescence polarization, uHTS | inhibition, % at 25 µM | Neuropilin-1 (Homo sapiens), O14786 | hit rate 0.85% among 360,000 | FAM-RPARPAR peptide binding to NRP-1 | AID 602438, 2012;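 active means inhibition or corrected inhibition above about 18%, plus a signal ratio from 0.5 to 1.5, limit read from the data, passing the limit was not always enough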
# KLK7 zymogen act = proKLK7 zymogen activators, primary screen, biochemical, fluorescence intensity; purified proKLK7, EDANS-DABCYL substrate fluorescence; 100% is mature enzyme control, 0% vehicle; AID 652039, 2013; Kallikrein-7 (Homo sapiens), P49862; hit rate 0.9% among 370,000; activation, % at 7 µM;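 active means activation above the mean of all tested compounds plus 3 SD, computed per campaign excluding outliers beyond control limits, cut at about 13% in these data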
# Target sequence (P49862 whole entry, looked up): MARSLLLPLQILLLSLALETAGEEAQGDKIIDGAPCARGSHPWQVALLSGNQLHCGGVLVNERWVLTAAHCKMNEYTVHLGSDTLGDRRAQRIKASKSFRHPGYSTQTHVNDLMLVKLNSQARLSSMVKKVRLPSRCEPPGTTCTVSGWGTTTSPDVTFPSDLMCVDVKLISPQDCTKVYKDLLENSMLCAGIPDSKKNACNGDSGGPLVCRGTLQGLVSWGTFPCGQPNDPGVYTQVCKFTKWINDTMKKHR
# ADAM17 inh = ADAM17 inhibitors, primary screen, biochemical, QFRET; Disintegrin and metalloproteinase domain-containing protein 17 (Homo sapiens), P78536; recombinant ADAM17, EDANS/DABCYL FRET peptide cleavage; inhibition, % at 6.95 µM; hit rate 0.83% among 370,000; AID 720648, 2013;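 active means inhibition above the mean of compounds lying between control limits plus 3 SD, set per campaign, cut at about 8.5% in these data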;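 further: 0% = DMSO-only wells as the low control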
# ADAM10 inh = human ADAM10 inhibitors, primary screen, biochemical, QFRET, HTS. recombinant ADAM10, EDANS/DABCYL FRET peptide cleavage, 3 h. inhibition, % at 7 µM. Disintegrin and metalloproteinase domain-containing protein 10 (Homo sapiens), O14672. AID 720582, 2013. hit rate 0.62% among 370,000;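 active means inhibition above a per-campaign cutoff equal to the mean of compounds falling between control-based bounds plus 3 SD, cut at about 20% in these data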;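 further: 0% = DMSO wells while the 100% control is not disclosed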
# Starred values were filed as active, the others as inactive; / = no result given. Shown are actives, neighbours in structure and some others; about 3.4% of the full set was active somewhere.
SMILES,HGIII-sPLA2 inh,CendR NRP1 mod,KLK7 zymogen act,ADAM17 inh,ADAM10 inh
COc1cccc(-c2n[nH]c(=S)n2Cc2ccco2)c1OC,/,-7,/,/,/
O=C(c1ccccc1F)N1CCN(Cc2ccccc2F)CC1,6,29*,0,-4,-7
C=CCC[C@H](Cc1ccc(F)cc1)C(=O)OC[C@@H](NC(=O)[C@@H](CC=C)CC(=O)N[C@@H](CO)Cc1ccccc1)C(C)(C)C,-27,8,0,8,20*
OCC1OC(c2ccc(O)cc2O)C(O)C1O (stereo unspecified),9,29*,0,-6,-6
C=CCN(c1ccccc1)S(=O)(=O)c1cccc(C(=O)OCC(=O)NCCOC)c1,-4,-8,-1,2,4
O=S1(=O)C=CCN1Cc1cn(Cc2ccc(C(F)(F)F)cc2)nn1,6,/,0,0,-3
CCc1cc2c(=O)c(-c3nc4ccccc4n3C)coc2c(CN2CCN(C)CC2)c1O,-17,22*,9,-48,-146
COc1ccc(-c2cc(C3CCN(Cc4cccc(C(F)(F)F)c4)CC3)[nH]n2)cc1,-22,-4,0,12*,24*
CCCCC(c1nnnn1CC1CCCO1)N1CCN(c2nc3ccccc3s2)CC1 (stereo unspecified),-2,18*,0,3,-1
OC1CCCN(Cc2cccc3ccccc23)C1 (stereo unspecified),3,-14,0,1,7
COC(=O)C[C@H]1CC[C@H]2[C@@H](COc3ccc(NC(=O)Nc4ccccc4)cc3C(=O)N2C)O1,-4,/,0,-2,-5
CCO[C@@H]1OC(C(=O)NCc2ccccc2)=C[C@H](c2coc3ccccc3c2=O)[C@H]1CCCO,0,20*,1,-3,-4
O=C(NCc1ccccc1F)c1ccc(S(=O)(=O)Nc2cccc(C(F)(F)F)c2)cc1,-29,-1,0,4,10
Cc1ccccc1Oc1cc(-n2ncc(Cl)c(Cl)c2=O)ncn1,21*,-6,0,-2,-6
C[C@H]1[C@@H](NCc2cccs2)CC[C@@]23CCCN2C(=O)CCC[C@@H]13,-1,/,/,-3,1
C=CCN1C(=O)[C@@H](CC(=O)NCCc2ccccc2OC)[C@]2(C(=O)OCC)CCCCC/C=C/12,3,/,0,-3,-10
CCOC(=O)[C@@]12CN(C(=O)OC(C)(C)C)CC=C1N(Cc1ccc(OC)cc1)C(=O)[C@H]2CC(=O)N1CCN(C(=O)C2CC2)CC1,6,/,0,1,1
CC(NC(=O)CSc1n[nH]c(N)n1)c1ccccc1 (stereo unspecified),1,5,0,1,6
Cc1ccc(Cn2c(SCC(=O)N3CC(=O)Nc4ccccc43)nc3ccccc3c2=O)cc1,-1,-8,-1,8.9*,16
CC(C)[C@H](NC(=O)C1CCCC1)C(=O)N1CCC[C@H]1C(=O)NCCc1ccccc1Cl,-1,/,0,-2,-5
Cc1ccc(-c2cc([C@H]3[C@@H]4C=CCC[C@@]4(C)C(=O)N3Cc3ccccc3)ccc2F)cc1,-5,6,0,-2,-6
COc1ccc(CCNC(=O)c2cccs2)cc1OC,5,0,0,-8,-6
Cc1ccc(NC(=O)COc2ccc3c(c2)OCO3)c(C)c1,14,16*,0,-3,-13
COc1ccc(Cl)cc1Cn1c(C)c(C(=O)NCc2cccc(C(F)(F)F)c2)sc1=O,5,27*,0,-4,-9
COc1ccc2sc(-c3ccc(S(C)(=O)=O)cc3)c(C(=O)NCCCN3CCCC3=O)c2c1,7,-4,3,-24,-86
SMILES,HGIII-sPLA2 inh,CendR NRP1 mod,KLK7 zymogen act,ADAM17 inh,ADAM10 inh
COc1cccc(-c2nc(CS(=O)(=O)CC(=O)NCc3ccc(Cl)cc3)c(C)o2)c1,8,20*,0,-2,-15
C=CCN1[C@H](Cc2ccccc2)COc2cc(F)ccc2S1(=O)=O,-7,/,-1,1,3
CN1C(=S)SC(N(O)C(=O)Nc2cccc3ccccc23)C1(C)C (stereo unspecified),-1,31*,-22,-63,-205
Cc1ccc2oc(C(=O)NCC3CCOCC3)c(C)c2c1,-4,26*,0,-1,-3
O=C(Cn1cccc1C(=O)c1ccccc1)NCCC1=CCCCC1,-6,23*,0,4,9
O=C1C=CC(=O)c2c(O)c(CO)c(CO)c(O)c21,-52,59*,-1,-17,-62
C=CC[C@]1(O)C(=O)N(c2ccccc2)c2ccccc21,14,/,0,-5,-6
O=C1c2cccnc2C(=O)N1CO,4,-9,-1,-4,-5
Clc1ccc2nc(SCc3nnc(-c4ccccc4)o3)[nH]c2c1,-23,-2,0,0,11
Cc1cc(N=Nc2c(O)c3ccccc3[nH]c2=O)ccc1N=Nc1ccc(C(=O)N(C)C)cc1,12,23*,-1,3,-8
Cc1ccccc1OCC1Cc2c(nc(N)c(C#N)c2N)O1 (stereo unspecified),2,53*,1,3,3
OCC[C@@H]1C[C@H](O)[C@@H](O)[C@@]2(CCCO2)O1,10,24*,0,-2,-4
O=C(Nc1ccc(Cl)cc1Cl)c1cccc(N2C(=O)C=CC2=O)c1,23*,-1,0,-5,-10
COc1ccc([N+](=O)[O-])cc1NC(=O)c1cccs1,2,-5,0,-1,-8
C=C1CCN([C@H](C(=O)O)C(C)C)S(=O)(=O)c2ccccc21,4,36*,0,-3,-8
O=C(NCc1ccccn1)c1cccc(NS(=O)(=O)c2ccccc2)c1,7,5,0,-2,-10
COc1cc2oc(=O)ccc2cc1[C@@H](O)[C@@H]1OC(C)(C)OC1(C)C,5,27*,1,-68,-246
O=C(CN1C(=O)CSC1=O)NCc1ccccc1,6,27*,-1,-4,0

# Screens as filed in PubChem BioAssay.
